Source: PubChem (several laboratories)
Mtb FBA inh = inhibits M. tuberculosis FBA enzyme; P9WQA3; purified M. tuberculosis FBA, fluorescence read-out; inhibition, % at 1 µM; 2.3% of 360,000 active; in the data active = inhibition above about 27%;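 also: 0% = vehicle and 100% = reference inhibitor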
VHR inh abs = DUSP3 (human) phosphatase inhibition. recombinant VHR phosphatase, pNPP absorbance. inhibition, % at 13.3 µM. P51452. AID 1654. 0.52% of 290,000 active; in the data active = inhibition above about 50%
GDH-TPI counter-1 = inhibits GDH-TPI coupling enzymes, artifact for Mtb FBA screen. 1.2% of 360,000 active. GDH-TPI coupled enzyme counterscreen, NADH absorbance. inhibition, % at 4.8 µM;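 also: 0% = DMSO wells and 100% = wells lacking the enzyme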
RecA splice inh = inhibitors of M. tuberculosis RecA intein splicing; cell-free RecA intein splicing, fluorescence; AID 2221; inhibition, % (test concentration not listed); 0.75% of 290,000 active; in the data active = inhibition above about 30%;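 also: 0% = vehicle wells and 100% = reference inhibitor control wells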
Target sequence (P9WHJ3 whole entry, looked up, canonical isoform): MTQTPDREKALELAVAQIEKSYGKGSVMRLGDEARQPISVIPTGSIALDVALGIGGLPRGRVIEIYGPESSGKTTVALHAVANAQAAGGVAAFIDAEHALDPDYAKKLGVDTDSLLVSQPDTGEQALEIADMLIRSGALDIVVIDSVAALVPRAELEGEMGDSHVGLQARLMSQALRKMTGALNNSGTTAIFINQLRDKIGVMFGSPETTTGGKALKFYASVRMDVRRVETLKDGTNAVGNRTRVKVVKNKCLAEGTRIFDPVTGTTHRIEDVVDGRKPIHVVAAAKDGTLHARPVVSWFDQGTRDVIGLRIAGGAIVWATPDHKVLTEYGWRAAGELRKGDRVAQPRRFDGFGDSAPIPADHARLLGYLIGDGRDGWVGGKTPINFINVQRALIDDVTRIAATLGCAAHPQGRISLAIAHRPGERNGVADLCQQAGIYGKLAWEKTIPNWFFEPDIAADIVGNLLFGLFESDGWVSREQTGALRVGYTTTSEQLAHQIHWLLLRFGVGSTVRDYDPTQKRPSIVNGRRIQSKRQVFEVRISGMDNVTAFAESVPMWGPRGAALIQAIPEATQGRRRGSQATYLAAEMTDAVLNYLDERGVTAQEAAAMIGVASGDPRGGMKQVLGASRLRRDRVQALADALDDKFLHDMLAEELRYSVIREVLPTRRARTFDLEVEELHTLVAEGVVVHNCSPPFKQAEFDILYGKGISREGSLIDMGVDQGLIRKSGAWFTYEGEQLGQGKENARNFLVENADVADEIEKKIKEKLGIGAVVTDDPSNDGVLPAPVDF
CCHF vOTU inh = blocks the CCHF virus ovarian tumor domain protease; AID 651958; inhibition, % at 11.5 µM; CCHFV vOTU protease, Pep-AMC fluorescence; 0.55% of 370,000 active; also: 0% = vehicle wells with enzyme and 100% = no enzyme wells
3CLpro inhibitor = SARS-CoV 3CLpro protease inhibition | P0C6X7 | recombinant SARS-CoV 3CLpro, quenched FRET peptide cleavage | 0.14% of 290,000 active | inhibition, % at 6 µM; in the data active = inhibition above about 12%
Mtb FBA confirm = Mtb FBA inhibition, confirmed. inhibition, % at 1 µM. 78% of 5,600 active. AID 651616. shares compounds with Mtb FBA inh. purified M. tuberculosis FBA, fluorescence read-out; in the data active = inhibition above about 27%;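 also: 0% = vehicle wells and 100% = reference inhibitor wells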
GDH-TPI counter-2 = GDH-TPI inhibition counter-screen for FBA inhibitors. 81% of 5,600 active. inhibition, % at 1 µM. shares compounds with Mtb FBA inh. GDH-TPI coupled enzyme counterscreen, fluorescence; in the data active = inhibition above about 10%
The depositor's hits bear a star; nt = no result given; + = active, no number. This is a sample that favours compounds with a hit; in the whole collection about 4.7% have one here. Rule as the data show it, unless noted: active = inhibition above about 30%; inactive = the rest.

SMILES | Mtb FBA inh | VHR inh abs | GDH-TPI counter-1 | RecA splice inh | CCHF vOTU inh | 3CLpro inhibitor | Mtb FBA confirm | GDH-TPI counter-2
CCC(C)c1ccc(NC(=O)Nc2cccnc2)cc1 (stereo unspecified) | -0.6 | 14.9 | 4.5 | 3.5 | 0.2 | 2.5 | nt | nt
O=C(OCc1nnc(-c2ccc(Cl)cc2)o1)c1ccc(O)cc1 | -0.1 | 18.4 | 0.0 | -0.2 | -10.4 | -0.5 | nt | nt
Cc1cc(OCC(=O)NCc2ccncc2)c2c3c(c(=O)oc2c1)CCCC3 | 84.9* | 9.2 | 3.7 | -0.5 | -17.7 | -3.6 | 121.9* | 93.6*
CC(=O)c1ccc(NS(=O)(=O)c2cccc3cccnc23)cc1 | 0.1 | nt | 12.4 | nt | 19.7 | nt | nt | nt
NNC(=O)c1ccc(O)cc1O | -0.3 | -5.7 | 14.0 | -0.7 | -4.0 | -1.9 | nt | nt
NS(=O)(=O)c1ccc(CCNC(=O)c2coc3ccccc3c2=O)cc1 | 27.8* | 24.0 | -0.4 | -6.8 | 9.7 | 1.9 | 154.8* | 98.6*
COc1ccc(-c2nnc(-c3ccccc3)o2)cc1OC | 30.8* | 12.7 | 1.4 | 0.1 | -14.2 | -1.6 | 148.6* | 106.9*
CCCCNc1c(-c2ccc(Sc3ccc(OC)cc3)cc2)nc2cc(C)ccn12 | 52.8* | nt | 17.9 | nt | 14.6 | nt | 53.6* | 59.8*
CCOC(=O)c1cc(C#N)c(SCC(=O)O)[nH]c1=O | 42.5* | 16.7 | 16.7 | 1.2 | -8.3 | 1.0 | 32.3* | 22.5*
CCOC(=O)[C@]12CCC=C1N(Cc1ccc3c(c1)OCO3)C(=O)[C@H](CC(=O)N1CCC(c3ccccc3)CC1)C2 | nt | nt | nt | nt | 12.2 | nt | nt | nt
O=C(CCNc1cccc(F)c1)c1cc2ccccc2o1 | 28.4* | 16.0 | 2.5 | 0.0 | -9.3 | 1.9 | 3.6 | -5.1
O=C(O)CSCc1nc2scc(-c3ccccc3)c2c(=O)[nH]1 | 1.5 | -0.2 | 0.3 | 1.0 | -2.3 | -2.8 | nt | nt
COc1cccc(C(C)(O)c2nc(-c3cnn(C)c3)cs2)c1 (stereo unspecified) | -7.7 | nt | 4.4 | nt | -3.2 | nt | nt | nt
CC1CCN(c2cc(N3CCOCC3)c([N+](=O)[O-])cc2F)CC1 | -6.3 | -0.7 | 9.7 | 9.5 | 11.6 | 3.9 | nt | nt
Cc1ccc(-c2nc3c(c(=O)[nH]c(=O)n3Cc3ccccc3)n2C)o1 | 36.2* | 12.3 | 7.7 | nt | -5.8 | 2.0 | 98.4* | 114.6*
COC(=O)CSc1nnc([C@H](Cc2ccccc2)NC(=O)OC(C)(C)C)o1 | 44.4* | -6.2 | 0.0 | 0.4 | 0.1 | -0.5 | 67.2* | 64.4*
COCCCN1CN(S(=O)(=O)c2ccc(C)cc2C)c2nc3ccccc3nc21 | 28.2* | 16.6 | 31.9* | 0.0 | 0.8 | 8.9 | 70.6* | 68.8*
Cc1[nH]n2c(=O)c3c(nc2c1-c1ccccc1)CCCC3 | 4.9 | 3.0 | 4.3 | 1.1 | 14.9 | -4.4 | nt | nt
Nc1nc2ccccc2nc1N | 50.6* | -0.6 | 3.4 | -2.9 | 4.1 | -1.4 | 68.9* | 60.7*
O=C1c2ccccc2NC(c2ccccc2O)N1O (stereo unspecified) | 2.8 | 38.5 | -11.8 | -31.0 | -15.5 | 2.3 | nt | nt
O=C(COC(=O)/C=C/c1ccc(F)cc1)NC1CCCC1 | 2.9 | nt | -3.9 | nt | 2.9 | nt | nt | nt
Oc1cccc(Nc2c3ccccc3nc3ccccc23)c1 | 65.2* | 1.8 | 3.4 | 3.5 | -107.5 | -5.3 | 20.6 | 17.8*
Cc1ccc(-n2c(=O)c(C#N)cc3c(=O)n4cccc(C)c4nc32)cc1 | 62.5* | 35.7 | -0.6 | -101.6 | -45.4 | 2.3 | 137.6* | 84.0*
COCCCNC(=O)C1CCN(C(=O)c2oc3cc4sc(N(C)C)nc4cc3c2C)CC1 | 10.6 | 0.4 | 19.8 | 0.7 | -3.8 | 2.7 | nt | nt
COC(=O)[C@]12C[C@H](CC(=O)NCc3cccc4ccccc34)C(=O)N(Cc3ccc(Cl)cc3Cl)C1=C[C@H](C1CCCC1)O[C@@H]2C | nt | nt | nt | nt | 17.1 | nt | nt | nt
SMILES | Mtb FBA inh | VHR inh abs | GDH-TPI counter-1 | RecA splice inh | CCHF vOTU inh | 3CLpro inhibitor | Mtb FBA confirm | GDH-TPI counter-2
CCC(Sc1ncnc2c1nnn2-c1ccc(F)cc1)C(=O)OC (stereo unspecified) | 0.0 | 7.1 | -1.3 | 3.4 | -9.8 | 1.8 | nt | nt
Cc1ccc(NC(=O)CN2C(=O)N/C(=C\c3cccnc3)C2=O)cc1 | 3.3 | 8.3 | 2.9 | 0.4 | -6.6 | 3.3 | nt | nt
Cc1cccc(NC(=O)CCCCCN2C(=O)[C@@H]3Cc4ccccc4CN3C2=O)c1 | -1.9 | 25.3 | -3.1 | 5.0 | 4.5 | 1.2 | nt | nt
O=C1CCC(=O)N1c1nc2nc(-c3ccccc3)cc(-c3ccccc3)n2n1 | 66.5* | -14.8 | 22.9 | 0.9 | 6.9 | -0.4 | 89.4* | 62.2*
CN(C)c1ncc(S(=O)(=O)c2ccccc2)c(N)n1 | 1.3 | -15.1 | 8.2 | -1.2 | -5.4 | 4.0 | nt | nt
O=C(O)c1ccc(Nc2c3ccccc3nc3ccccc23)cc1 | 98.2* | 10.4 | -1.0 | -1.2 | -178.8 | 2.1 | + | +
CCCNC(=O)c1ccc2nc(-c3ccccc3)c(-c3ccccc3)nc2c1 | 31.2* | 19.9 | 20.5 | 0.4 | 2.0 | 3.1 | 61.6* | 40.8*
COCc1cn(-c2ccc3c(c2)[C@]2(CC(=O)N(C)C2c2ccccc2)C(=O)N3CC(C)C)nn1 (stereo partly specified) | nt | nt | nt | nt | -2.4 | nt | nt | nt
Cc1nc2c(=O)n(C)c(=O)n(C)c2nc1Cl | 39.0* | -7.9 | 6.1 | 44.6* | 5.0 | -1.4 | 63.2* | 44.0*
Cc1cc(Cl)ccc1-c1nc(NC(C)C)nc2ccsc12 | 18.6 | nt | 1.3 | nt | -17.4 | nt | nt | nt
CCCCN(CC)CCCNC(=S)Nc1ccc2nc(N3CCN(C)CC3)cc(C)c2c1 | 8.8 | 5.8 | 25.0 | 0.9 | -7.9 | -1.8 | nt | nt
COc1ccc(-n2c(SC)nc3sc4c(c3c2=O)CCN(C)C4)cc1 | 11.2 | 21.0 | 26.2 | -9.2 | 10.8 | -3.0 | nt | nt
CCCCOC(=O)/C(=C/C=C/c1ccccc1)NC(=O)c1ccccc1 | -0.6 | -25.2 | 25.2 | 3.5 | 1.9 | 7.2 | nt | nt
CN(CC(=O)Nc1ccccc1Br)C(=O)CN1CCN(c2ccccc2Cl)CC1 | 1.2 | nt | -4.2 | nt | -8.7 | nt | nt | nt
N#Cc1c(N)nc(SCc2ccncc2)c(C#N)c1-c1cccs1 | 1.6 | -6.0 | 17.7 | -3.8 | -1.6 | -0.2 | nt | nt
CCCCN(CC)CCCNC(=O)c1cc2c(=O)[nH]c3ccccc3c2s1 | 72.3* | 9.5 | 26.0 | -1.9 | -56.3 | -6.7 | 169.9* | 152.8*
O=C(O)CCc1ccc(-c2ccccc2)n1CC1CCCO1 (stereo unspecified) | 36.9* | 22.8 | -0.8 | -4.8 | -48.1 | 2.6 | 133.4* | 118.5*
COc1cccc(-c2csc(NNC(=O)c3cccs3)n2)c1 | 63.7* | -4.0 | 3.7 | 3.7 | -1.2 | -3.1 | 27.6* | 14.2*
